According to a collection of fitness landscapes (doi:10.1126/science.1257360):
The full ranking holds about 140,000 sequences; the median of “enrichment ratio after two sorts for PhoP signalling” is about 0, and the highest 2% start at about 11. What follows is part of a selection rich in the highest values, with near analogues and random picks from the rest.

B1: PhoQ; a variant is named by its letters at X, in order, P23837 (parent)
chain: MKKLLRLFFPLSLRVRFLLATAAVVLVLSLAYGMVALIGYSVSFDKTTFRLLRGESNLFYTLAKWENNKLHVELPENIDKQSPTMTLIYDENGQLLWAQRDVPWLMKMIQPDWLKSNGFHEIEADVNDTSLLLSGDHSIQQQLQEVREDDDDAEMTHSVAVNVYPATSRMPKLTIVVVDTIPVELKSSYMVWSWFIYVLSANLLLVIPLLWVAAWWSLRPIEALAKEVRELEEHNRELLNPATTRELTSLVRNLNRLLKSERERYDKYRTTLTDLTHSLKTPLXXLQXXLRSLRSEKMSVSDAEPVMLEQISRISQQIGYYLHRASMRGGTLLSRELHPVAPLLDNLTSALNKVYQRKGVNISLDISPEISFVGEQNDFVEVMGNVLDNACKYCLEFVEISARQTDEHLYIVVEDDGPGIPLSKREVIFDRGQRVDTLRPGQGVGLAVAREITEQYEGKIVAGESMLGGARMEVIFGRQHSAPKDE

Variants of: B1
Assay: enrichment ratio after two sorts for PhoP signalling (ratio (wild type AVST 3.29)); higher = more functional
Settings: with PhoP (E. coli)

Variant	enrichment ratio
FDEE	≤ 0.25
LLLK	≤ 0.25
IWDM	≤ 0.25
WDSH	≤ 0.25
HNFP	≤ 0.25
PDHT	≤ 0.25
MHPL	≤ 0.25
KHNC	≤ 0.25
AWVP	≤ 0.25
NDNL	≤ 0.25
KYCD	≤ 0.25
SPCD	≤ 0.25
SNCD	16.4
SCCD	16.2
KCCD	≤ 0.25
VCCD	≤ 0.25
FQCD	≤ 0.25
SQCD	11.4
STCD	6.22
GQTA	≤ 0.25
QQPV	≤ 0.25
TPAE	≤ 0.25
VMCM	≤ 0.25
QQDM	≤ 0.25

Variant	enrichment ratio
SEES	6.49
LFRE	≤ 0.25
EYQC	≤ 0.25
GNCF	6.9
GVCF	25
PVCF	≤ 0.25
FVCF	12
MVCF	5.97
NVCF	≤ 0.25
KKRY	≤ 0.25
LMRK	≤ 0.25
KFQK	≤ 0.25
KDWW	≤ 0.25
TEMW	≤ 0.25
TEMS	11.4
MEIG	8.35
NEIG	≤ 0.25
TEMV	20.2
TEEV	≤ 0.25
TEMD	1.58
TEMR	12.2
TEGR	≤ 0.25
TEIG	18.6
HRMR	≤ 0.25

Variant	enrichment ratio
TEYV	4.31
VAVY	≤ 0.25
IKRV	≤ 0.25
WDMR	≤ 0.25
RSTE	≤ 0.25
RVPP	≤ 0.25
KQPC	≤ 0.25
EFMI	≤ 0.25
QNHE	≤ 0.25
HRLN	≤ 0.25
REIC	≤ 0.25
VPQL	≤ 0.25
KSWV	≤ 0.25
HPWV	≤ 0.25
TEGV	12.6
TEMG	19.1
KRMK	≤ 0.25
TEVG	10.9
TEMK	32.5
TGGV	4.98
TEWV	18.4
TEHV	10.3
TEGG	5.71
NRMK	≤ 0.25

Variant	enrichment ratio
GQIN	≤ 0.25
NEIF	≤ 0.25
PWWM	≤ 0.25
LMKL	≤ 0.25
AMSP	≤ 0.25
LRMY	≤ 0.25
TEMT	7.24
TEMI	51.6
MEAG	≤ 0.25
KRMA	≤ 0.25
TEMF	5.53
NEAG	2.93
TEMA	38.6
TEAG	19.7
TRMY	0.856
SRMA	≤ 0.25
TEMY	12.3
KIPV	≤ 0.25
QTVW	≤ 0.25
FSFP	≤ 0.25
AQCA	32.5
AQGM	13.3
EQCQ	≤ 0.25
AQGR	≤ 0.25

Variant	enrichment ratio
AQCS	11.1
AKFM	0.887
AQGD	≤ 0.25
AQQP	≤ 0.25
AQCI	8.62
AIFM	≤ 0.25
AQCQ	31.6
AQFM	12.2
NSDI	≤ 0.25
SHDW	≤ 0.25
PPSE	≤ 0.25
GEHW	≤ 0.25
SDNF	≤ 0.25
WLKM	≤ 0.25
FCKF	≤ 0.25
MLLR	≤ 0.25
FQAN	≤ 0.25
ILQV	≤ 0.25
ELVF	≤ 0.25
YMHL	≤ 0.25
ENAI	≤ 0.25
AQRM	≤ 0.25
AQWM	≤ 0.25
AQCK	29.5

Variant	enrichment ratio
EQPV	≤ 0.25
NEVC	≤ 0.25
ALLL	8.77
SNLL	18.5
GELL	12.9
GEGL	≤ 0.25
GEEL	≤ 0.25
APLL	≤ 0.25
TGLL	12.6
NGLL	3.87
SPLL	≤ 0.25
CFLL	≤ 0.25
ANLL	13.4
SRLL	10.3
FYWW	≤ 0.25
TYKE	≤ 0.25
SNRC	≤ 0.25
GTRN	≤ 0.25
HRVR	≤ 0.25
LSWW	≤ 0.25
ACNW	≤ 0.25
QYTV	≤ 0.25
PYEY	≤ 0.25
MGMC	5.27

Variant	enrichment ratio
THLL	14
TILL	0.421
SGLL	19.8
QGLL	10.4
NHLL	≤ 0.25
KDLL	≤ 0.25
YHLL	≤ 0.25
FDLL	≤ 0.25
FGLL	12.6
TDLL	11.8
FGNL	≤ 0.25
IMDM	≤ 0.25
IQAN	≤ 0.25
PYDA	≤ 0.25
PKEG	≤ 0.25
VQIN	≤ 0.25
QPDT	≤ 0.25
LCFE	≤ 0.25
CCPF	≤ 0.25
HHCS	≤ 0.25
SMLS	6.78
SMLA	6.54
SMLL	11.2
CTLL	0.613

Variant	enrichment ratio
ITLL	7.22
QELL	≤ 0.25
TTLL	17.7
GLLL	11.7
SELL	16.3
MVLL	7.33
GLLA	≤ 0.25
HWCD	2.96
RPRI	≤ 0.25
VRDD	≤ 0.25
KIGV	≤ 0.25
THDR	≤ 0.25
AYVL	≤ 0.25
MAPF	≤ 0.25
SDCN	4.78
WMRH	≤ 0.25
DNPC	≤ 0.25
DPLL	≤ 0.25
RGLL	≤ 0.25
GYLL	≤ 0.25
MCLL	8.32
MNLL	12.4
KYLL	≤ 0.25
AGLL	14.6

Variant	enrichment ratio
SQLL	12.5
GGLL	12.7
TNLL	4.87
QKGI	≤ 0.25
VHAG	≤ 0.25
IAYV	≤ 0.25
FDHC	≤ 0.25
EIDC	≤ 0.25
SSGH	7.6
QDTV	≤ 0.25
ILKM	≤ 0.25
VYLL	≤ 0.25
VTLA	5.19
MGLL	14.3
VTLL	17.8
STLL	16.4
SALL	18.6
MGRL	≤ 0.25
SFLL	3.56
KQLL	≤ 0.25
MGGL	4.99
SLLL	5.02
IILL	1.2
PQRH	≤ 0.25

Variant	enrichment ratio
LTHP	≤ 0.25
TKSQ	2.92
HTAI	≤ 0.25
KTTI	≤ 0.25
LGSF	≤ 0.25
YVWK	≤ 0.25
IDNN	≤ 0.25
ATLL	20.5
YYLL	≤ 0.25
GSRL	≤ 0.25
ADLL	9.99
TPLL	≤ 0.25
YTLL	9.09
GSLL	14.1
AHLL	9.28
EQLL	≤ 0.25
IQLL	0.329
TQLL	18.9
FTLL	11.6
VRSK	≤ 0.25
LRNP	≤ 0.25
AMGN	1.38
QRDR	≤ 0.25
FIYI	≤ 0.25

Variant	enrichment ratio
ITNW	≤ 0.25
WLSG	≤ 0.25
FDMD	≤ 0.25
MVGW	≤ 0.25
DRLW	≤ 0.25
NPLL	≤ 0.25
GNLL	15.3
GTLL	12.4
LNLL	≤ 0.25
GILL	18.2
GCLL	18.3
NILL	0.938
KCLL	≤ 0.25
GICL	9.48
WILL	≤ 0.25
LTLL	3.06
QCLL	2.35
TKDY	≤ 0.25
KPVK	≤ 0.25
ICMI	≤ 0.25
SFHP	≤ 0.25
YHHD	≤ 0.25
AQVH	7.73
GEFP	≤ 0.25

Variant	enrichment ratio
VRNY	≤ 0.25
YALL	10.6
GIAL	13
HILL	≤ 0.25
GALL	13.8
SKLL	14
GNAL	7.59
SKLT	4.23
GAAL	≤ 0.25
WKIW	≤ 0.25
PCAY	≤ 0.25
QHAW	≤ 0.25
LSTI	≤ 0.25
GWLL	≤ 0.25
KRIA	≤ 0.25
FCYK	≤ 0.25
PGQT	≤ 0.25
QFAV	≤ 0.25
FDWQ	≤ 0.25
SGCY	10.6
NICK	14.4
WICV	≤ 0.25
NICR	≤ 0.25
AHMR	≤ 0.25

Variant	enrichment ratio
KKMR	≤ 0.25
ADCV	≤ 0.25
NICI	≤ 0.25
AICV	15.3
AIMR	16.6
AICR	11.2
WICR	≤ 0.25
NIWM	≤ 0.25
IVKK	≤ 0.25
LSQL	≤ 0.25
TSAF	7.11
PIGM	≤ 0.25
AIGM	8.76
AIWM	≤ 0.25
WICS	≤ 0.25
AHYP	≤ 0.25
ADYP	≤ 0.25
AICI	16.9
AICS	18.9
AILH	3.54
AICA	3.23
NICS	≤ 0.25
AIYP	12.7
AICK	24.4
